Bioassay records deposited in PubChem BioAssay by National Center for Advancing Translational Sciences (NCATS).
Sampled rows, rich in hits. Any-hit rate of the full collection: about 19%.
KB-V1 MDR tox – kills drug-selected multidrug resistant KB-V1 cells. KB-V1 MDR cells viability, CellTiter-Glo, 72 h. Potency, µM (highest dose often 46.1 µM), most hits filed as cytotoxic. 400,000 tested, 3.4% active; further: nearly all actives have a fitted effect of over 60% in size
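Cytotoxicity via CellTiter-Glo luminescence after 72 h compound exposure at 37 degrees C. Cells: drug-selected KB-V1 line, DMEM phenol-red free plus 10% FBS. Compounds tested at multiple concentrations; normalized data fitted to concentration-effect curves.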
HT1080 IDH1KD tx – toxicity to HT-1080 IDH1 knockdown cells (counter line). 360,000 tested, 2% active. HT-1080 IDH1 knockdown viability, ATP luminescence, 48 h. Potency, µM (highest dose often 46.1 µM), inactives show top-dose activity, negative = toxicity, hits mostly cytotoxic;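 further: 0% = DMSO wells and -100% = cell-free medium wells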
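HT-1080-IDH1KD cells (IDH1 knocked down), 750/well in RPMI with 5% FBS, treated with compound 48 h at 37 degrees C. Viability by CellTiter-Glo luminescence, normalised to DMSO and no-cell wells; concentration-response curves classed.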
KB-3-1 cytotox – kills parental KB-3-1 adenocarcinoma cells | KB-3-1 viability, CellTiter-Glo ATP luminescence, 72 h | 400,000 tested, 1.4% active | Potency, µM (titrated, usually from 46.1 µM), most hits filed as cytotoxic | AID 1347075; further: nearly all actives have a fitted effect of over 60% in size
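KB-3-1 parental drug-naive adenocarcinoma cells in DMEM/10% FBS, incubated 72 h at 37 C with pin-transferred compounds across a concentration series. Viability by CellTiter-Glo luminescence; concentration-response curves fitted after normalization.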
TDP1 cell CPT – DT40-hTDP1 cell growth loss with CPT. AID 686979. 420,000 tested, 12% active. Potency, µM (series often up to 46.2 µM), inactives show at the top dose activity change, negative = growth inhibition, actives largely listed as inhibitors. chicken DT40 Tdp1-/-;hTDP1 cells + 20 nM CPT, ATP luminescence, 48 h; further: nearly all actives have a fitted effect of over 55% in size
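Cell growth measured by CellTiter-Glo luminescence after a minimum 48 h, 37 C compound exposure with 20 nM CPT in Tdp1-knockout DT40 cells stably expressing hTDP1, seeded 400/well; qHTS titration format.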
TDP1 cell noCPT – qHTS for Inhibitors of human tyrosyl-DNA phosphodiesterase 1 (TDP1): qHTS in cells in absence of CPT; DT40 Tdp1-/- hTDP1 cells, no CPT, ATP luminescence, 48 h; Potency, µM (titrated, usually from 46.2 µM), for the others: at the highest dose activity change, negative = growth inhibition, actives largely listed as inhibitors; 420,000 tested, 15% active; further: nearly all actives have a fitted effect of over 55% in size
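DT40 Tdp1-/-;hTDP1 cells, no CPT (DMSO vehicle only), 400 cells/well; compounds pin-transferred; ≥48 hr, 37 °C; CellTiter-Glo 30 min RT dark, luminescence read.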
HT1080-NT tox – kills 2HG-producing HT-1080-NT fibrosarcoma cells; HT-1080-NT fibrosarcoma viability, CellTiter-Glo ATP luminescence, 48 h; Potency, µM (doses to about 46.1 µM), for inactives: top-dose activity, negative = less viability, most hits filed as cytotoxic; 360,000 tested, 1.6% active;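 further: NT is the 2HG producing partner of a matched IDH1 knockdown line; 0% = DMSO-treated cells and -100% = media-only wells without cells; nearly all actives have a fitted effect of over 55% in size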
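HT-1080-NT fibrosarcoma cells (2HG-overproducing), 750 cells/well in RPMI with 5% FBS, dosed after 2 h and incubated 48 h at 37C. CellTiter-Glo luminescence normalized to DMSO and no-cell wells; concentration-response curves fitted and classed.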
An asterisk follows results filed as active; i = inactive; ? = inconclusive; . = not tested or not shown. The call rests on the fitted dose curve; in most records, active means well fitted curve in the direction sought with a large enough effect; inconclusive means small, poorly fitted or top-dose-only effect, or another doubt; inactive means no such curve, though single readings can be large; an effect the other way counts as inactive or inconclusive. Unless noted, on the % scale 0 is the no-effect control and ±100 the full control effect; potency means the concentration at half of the fitted maximal effect.

SMILES	KB-V1 MDR tox	HT1080 IDH1KD tx	KB-3-1 cytotox	TDP1 cell CPT	TDP1 cell noCPT	HT1080-NT tox
Cc1cc(C)cc(N(CCC#N)C(=O)CSC2=Nc3ccccc3C3CC=NN23)c1 (stereo not drawn)	?	?	i	21µM*	?	-27%
O=C(Nc1cc(F)ccc1F)N1CCC(CN2CCOCC2)CC1	.	.	.	-4%	-11%	.
CCCCn1c(N)c(N(CC(C)C)C(=O)c2cccc(S(=O)(=O)N(CC)c3ccccc3)c2)c(=O)[nH]c1=O	i	2%	i	-9%	-24%	-3%
CCOC(=O)Cn1c(=O)n(C2CCCCC2)c2nc(-c3ccc(OCC)cc3)nc(C(N)=O)c21	?	.	18µM*	.	.	.
Cc1c(C(=O)NCC2CCCO2)oc2ccc(S(=O)(=O)N3CC(C)CC(C)C3)cc12 (stereo not drawn)	?	-3%	?	?	?	0%
Cc1ccc(-c2nc(-c3cc4cccc(OCc5ccccc5F)c4oc3=O)no2)cc1	?	.	i	-9%	-10%	.
Cn1cncc1C#Cc1ccc(N2C(c3ccsc3)=Cc3ccc(F)cc3C2c2c[nH]c3ccccc23)cc1 (stereo not drawn)	i	?	?	?	?	?
COc1ccc(-c2ccc(N3C(c4ccsc4)=Cc4ccc(F)cc4C3c3c[nH]c4ccccc34)cc2)cc1 (stereo not drawn)	i	?	?	?	18µM*	?
O=C(c1ccc([N+](=O)[O-])o1)N1CCc2ccccc21	?	?	?	10µM*	12µM*	-2%
CC1=C(C(=O)N2CCOCC2)CC(CC(=O)NC(c2ccccc2)c2ccccc2)C(=O)N1CCC1=CCCCC1 (stereo not drawn)	10µM*	-17%	i	?	?	-19%
Cc1cc(S(=O)(=O)N2CCCCC2CCNC(=O)C(=O)NCCN2CCOCC2)ccc1F (stereo not drawn)	i	2%	i	0%	0%	0%
Cc1ccc(-c2noc(-c3ccccc3OCC(=O)Nc3ccccc3[N+](=O)[O-])n2)cc1	i	.	i	-5%	15%	.
Cc1cc(C(=O)CSc2nnnn2C)c(C)n1-c1cccc(F)c1	?	?	i	?	9.2µM*	-28%
CCc1cccc(OCC(O)Cn2c(N3CCCCC3)nc3c2c(=O)[nH]c(=O)n3C)c1 (stereo not drawn)	?	6%	i	8.2µM*	7.3µM*	9%
O=C(CSc1cn(CC(=O)N2CCCC2)c2ccccc12)Nc1cc(C(F)(F)F)ccc1Cl	.	.	.	18µM*	?	.
COc1cc2nc(NCc3ccccc3Cl)n3nc(-c4cccnc4)nc3c2cc1OC	.	.	.	3%	-16%	.
O=C(O)c1ccccc1-c1ccc(C(F)(F)F)cc1	.	.	.	3%	-9%	.
COc1cccc(N2CCN(C(=O)CCCCCNc3nc(=S)[nH]c4ccccc34)CC2)c1	10µM*	?	i	4.6µM*	9.2µM*	-19%
Cc1cccc(NCc2ccccc2O)c1C	i	-26%	i	-6%	-17%	-12%
O=C(/C=C/c1ccncc1)c1ccc(NC(=O)c2ccccc2F)cc1	?	9.2µM*	?	4.1µM*	2.9µM*	7.3µM*
Cc1cc(C)nc(Nc2nc3ccccc3o2)n1	?	-2%	i	-3%	?	2%
Cc1ccc(-c2nc(=S)c3c(n2Cc2ccco2)CCCC3)cc1	i	-3%	i	?	?	-14%
COCc1nnc(NC(=O)c2cccc(NC(=O)c3ccccc3)c2)s1	i	-5%	i	?	21µM*	-5%
Nc1c(C(=O)NC2CCCC2)c2nc3ccccc3nc2n1/N=C/c1cccnc1	?	14%	i	16µM*	18µM*	14%
Cc1ccccc1C(=O)OCc1cc(=O)n2nc(-c3cccs3)sc2n1	i	.	i	-21%	-13%	.
SMILES	KB-V1 MDR tox	HT1080 IDH1KD tx	KB-3-1 cytotox	TDP1 cell CPT	TDP1 cell noCPT	HT1080-NT tox
CC(=O)N(C)C1=C(O)c2ccccc2C(=O)C1=O	i	4%	i	-17%	-1%	0%
COc1cccc(-c2nn(C)c3sc(C(=O)NCCc4cccc(C)c4)cc23)c1	i	.	?	10µM*	5.2µM*	.
CCC(=O)Nc1ccc(NC(=O)c2ccc3c(c2)OCO3)cc1	i	-17%	i	-4%	-18%	-19%
Cc1cc(=O)n2cccc(O)c2n1	i	?	i	3.7µM*	4.6µM*	?
O=C(COc1ccccc1)NCC(=O)N/N=C/c1ccc(O)cc1O	i	?	?	?	16µM*	?
Cc1cccc(-n2c(C)cc(/C=N/n3cnnc3)c2C)c1	18µM*	-10%	?	23µM*	?	-13%
Cc1nn(C(C)(C)C)c(OC(=O)c2cccs2)c1Sc1ccccc1	i	2%	i	2%	-11%	-2%
CCO/C=C/C(O)(CNC(=O)c1ccc(C(C)(C)C)cc1)C(F)(F)F (stereo not drawn)	i	-1%	?	?	16µM*	-10%
CCCCOc1cccc(OCC(=O)Nc2nc3ccccc3[nH]2)c1	?	-9%	i	21µM*	?	-10%
CC(=O)Nc1ccc(Oc2sc(C(=O)c3ccccc3)c(N)c2C#N)cc1	i	16µM*	i	?	?	?
CN(c1ccc(C(=O)Nc2ccccn2)cc1)S(=O)(=O)c1ccccc1	i	-1%	i	-30%	-30%	0%
CCOC(=O)C1=C(C)NC(=O)NC1c1ccc(N(C)C)cc1 (stereo not drawn)	i	-1%	i	-2%	-5%	-2%
Cc1ccc(C(=O)OCc2cc(=O)n3nc(-c4cccs4)sc3n2)cc1	?	.	i	-10%	-22%	.
COc1cc(/C=C2\C(=O)N(c3ccc(NC(C)=O)cc3)N=C2c2ccccc2)ccc1O	i	-3%	i	-16%	7%	9%
CCOc1ccccc1CNc1nc2nc(C)c(CC(=O)OC)c(=O)n2[nH]1	?	.	i	0%	-13%	.
CC(=O)Nc1ccc2c(c1)c1ccccc1n2C(C)=O	i	8%	i	?	?	2%
O=C(NCCN1CCCC1)c1ccc2c(c1)N(Cc1ccc(F)cc1)C(=O)c1ccccc1S2=O (stereo not drawn)	i	-9%	i	?	?	-13%
